Experimental data as given in PubChem BioAssay AID588727 (Southern Research Specialized Biocontainment Screening …, 2011).
Hit rate of the full screen: of about 350,000 compounds, about 450 (0.13%) were called active. The rule behind the calls is not given here. These entries were drawn from the full list. Entries with a potency or affinity are not part of this list.

Experiment: inhibitors of VEEV TC-83 cytopathic effect, confirmation, Vero cells (AID 588727)
Settings: VEEV TC-83 cytopathic effect inhibition, at 20 µM; hits give high values unless noted

SMILES	inhibition
CC(C)CCC(=O)N1CCC(N2CCC(C(=O)NCc3ccccn3)CC2)CC1	0.93% (inactive)
CC(C)(C)n1nc2c(c1NC(=O)c1ccc(F)c(F)c1)CS(=O)(=O)C2	0.7% (inactive)
O=C(C1CC(=O)N(c2ccc(F)cc2)C1)N1CCCCCC1 (stereo not drawn)	inactive
O=C1c2cccnc2C(=O)N1CO	0.3% (inactive)
CC(C)(C)C1CCc2c(sc3c2C(=O)NC(c2ccco2)N3)C1 (stereo not drawn)	0.21% (inactive)
CCC(=O)Nc1cc(C(=O)O)ccc1Sc1ccccc1	0.44% (inactive)
Cn1cc(CCC(=O)NCc2cccc(Cl)c2)c2ccccc21	0.85% (inactive)
O=C(COC(=O)c1ccc(Cl)cc1[N+](=O)[O-])NCc1ccco1	0.06% (inactive)
Cc1ccc(S(=O)(=O)Nc2ccc(C(=O)NCCCn3ccnc3)cc2)cc1[N+](=O)[O-]	0.22% (inactive)
COc1ccc(COC(=O)c2cccc(S(=O)(=O)N3CCN(C(C)=O)CC3)c2)cc1F	1.43% (inactive)
CC(=O)OC1CCC2(C)C3CCC4(C)C(C(C)=O)CCC4C3CC3OC32C1 (stereo not drawn)	4.89% (inactive)
CC12CC[C@H]3[C@@H](CCC4(O)C[C@H](O)CCC34/C=N/NC(=O)c3ccccc3F)C1(O)CCC2C1=CC(=O)OC1 (stereo partly drawn)	8.49% (inactive)
C[C@]12CCC3C(CC[C@H]4C[C@H](O)CC[C@]34C)C1CC(=O)[C@@H]2O (stereo partly drawn)	2.26% (inactive)
CC(=O)OC1CC2(O)C3CCC4CC(O)CCC4(C)C3CCC2(C)C1C1=CC(=O)OC1 (stereo not drawn)	24.4% (inactive)
C[C@]12CCC3C(CC[C@@H]4C[C@@H](O)CC[C@]34C)C1CC[C@@H]2O (stereo partly drawn)	1.93% (inactive)
CC(=O)OC1CC[C@]2(C#N)[C@H]3CC[C@]4(C)[C@H](C5C=CC(=O)O5)CCC4(O)C3CCC2(O)C1 (stereo partly drawn)	21.3% (inactive)
CC12CC[C@H]3[C@@H](CCC4(O)C[C@H](O)CCC34/C=N/NC(=O)Cc3ccccc3)C1(O)CCC2C1=CC(=O)OC1 (stereo partly drawn)	1.62% (inactive)
CC(C)c1ccc(NC(=O)CN2C(=O)NC3(CCCC3)C2=O)cc1	inactive
CCOC(=O)C1CCCN(C(=O)c2cc3cc4ccc(OC)cc4nc3o2)C1 (stereo not drawn)	1.72% (inactive)
Cc1ccc(N2C(=O)N3[C@H]4c5ccccc5OC[C@@H]4[C@@H](c4ccccc4)[C@@]3(C)C2=O)cc1	0.66% (inactive)
CN(CC(=O)Nc1cccc(F)c1)C(=O)CCc1nc2cc(S(=O)(=O)N3CCOCC3)ccc2n1C	0.55% (inactive)

SMILES	inhibition
CC(C)Oc1ccc(CSc2nnc3n(C)c(=O)c4c5c(sc4n23)CCCC5)cc1	inactive
CCCCNC(=O)COC(=O)c1ccc(SC)cc1OC	2.58% (inactive)
CC(=O)Nc1ccc(S(=O)(=O)N2CCC(NC(=O)C(Cc3cccc(F)c3)NC(C)=O)CC2)cc1 (stereo not drawn)	0.28% (inactive)
COc1ccc(C(=O)N/N=C/C23CC[C@@H](O)CC2(O)CC[C@@H]2[C@@H]3CCC3(C)C(C4=CC(=O)OC4)CCC23O)cc1 (stereo partly drawn)	42.5% (inactive)
CC(=O)O[C@@H]1CC[C@]2(C)C3CC[C@@]4(C)C(C[C@@H](O)[C@@H]4O)C3[C@@H](OC(C)=O)C[C@H]2C1 (stereo partly drawn)	0.36% (inactive)
COc1cc(C(=O)N/N=C/C23CC[C@@H](O)CC2(O)CC[C@@H]2[C@@H]3CCC3(C)C(C4=CC(=O)OC4)CCC23O)ccc1O (stereo partly drawn)	7% (inactive)
C[C@]12CCC3C(CCC4=CC(O)CC[C@@]43/C=N/O)C1(O)CCC2C1=CC(=O)OC1 (stereo partly drawn)	27.9% (inactive)
C[C@H]1CC[C@@H]2[C@@H](C)[C@H]3[C@H](C[C@H]4[C@@H]5CC=C6C[C@@H](O[C@@H]7O[C@H](CO)[C@H](O)[C@H](O[C@@H]8O[C@H](CO)[C@@H](O)[C@H](O)[C@H]8O)[C@H]7O[C@@H]7O[C@@H](C)[C@H](O)[C@@H](O)[C@H]7O)CC[C@]6(C)[C@H]5CC[C@]34C)N2C1	inactive
CC12CC[C@H]3[C@@H](CCC4(O)C[C@H](O)CCC34/C=N/NC(=O)c3ccc(O)cc3)C1(O)CCC2C1=CC(=O)OC1 (stereo partly drawn)	0.73% (inactive)
CC(=O)[C@@]1(O)CCC2C3CC[C@H]4C[C@@H](O)CC[C@]4(C)C3CC[C@@]21C (stereo partly drawn)	6.31% (inactive)
CCOc1ccc(N2CC(C(=O)Nc3cccc(C(=O)NC4CC4)c3)CC2=O)cc1 (stereo not drawn)	1.22% (inactive)
Cc1ccccc1OCC(=O)Nc1ccc(N2CCOCC2)cc1N1CCOCC1	6.68% (inactive)
COc1ccc(C2(C)NC(=O)NC2=O)cc1OC (stereo not drawn)	inactive
COc1ccc(OC(C)c2ccc(C#N)c(=O)[nH]2)cc1 (stereo not drawn)	1% (inactive)
Cc1cc(=O)[nH]c(SCn2nnc3ccccc3c2=O)n1	0.62% (inactive)
COc1ccc(S(=O)(=O)c2c(O)c3ccc(C(=O)Nc4ccccc4Cl)cc3[nH]c2=O)cc1	0.45% (inactive)
O=C1COc2ccc(C(=O)COC(=O)c3ccc(S(=O)(=O)C(F)F)cc3)cc2N1	3.01% (inactive)
COc1cc(/C=N/NC2=NS(=O)(=O)c3ccccc32)cc(OC)c1OC	0.18% (inactive)
C[C@]12CC[C@H]3[C@@H](CC[C@]4(O)C[C@@H](O)CC[C@]34C=O)[C@@]1(O)CC[C@@H]2C1=CC(=O)OC1	24.6% (inactive)
CC12CC[C@H]3[C@@H](CCC4(O)C[C@H](O)CCC34/C=N/NC(=O)c3ccccc3Cl)C1(O)CCC2C1=CC(=O)OC1 (stereo partly drawn)	2.51% (inactive)
Fc1ccc(-c2nnc(Cc3ccc(Cl)cc3)o2)cc1	inactive

SMILES	inhibition
Cc1ccc(OCCSc2nc(N)cc(N)n2)cc1	3.61% (inactive)
O=C(c1ccc(F)cc1)c1ccc(-c2ccc(F)cc2)nc1	1.5% (inactive)
Cc1cc(C)c2nc(N(CCCN(C)C)C(=O)c3ccc4c(c3)OCCO4)sc2c1	11.7% (inactive)
COc1ccc(Cl)c2sc(N(CCN(C)C)C(=O)c3ccc4c(c3)OCCO4)nc12	3.95% (inactive)
CN(Cc1ccccc1)C(=O)CN(C)S(=O)(=O)c1ccc(F)cc1	0.12% (inactive)
COc1ccc2cc(-c3cc(C(=O)OCC(=O)Nc4c(C)n(C)n(-c5ccccc5)c4=O)c4ccccc4n3)ccc2c1	inactive
Cc1c(NC(=O)COC(=O)c2cc(-c3cccc4ccccc34)nc3ccccc23)c(=O)n(-c2ccccc2)n1C	2.81% (inactive)
CC(C)[C@H](NC(=O)C1CC(=O)N(c2ccc3c(c2)OCCO3)C1)C(=O)NC1CCCC1 (stereo partly drawn)	3.54% (inactive)
O=C(CSc1nnc(-c2ccccc2Br)o1)N1CCOCC1	0.96% (inactive)
O=C1NC(=O)C(Cc2cccc(Oc3ccccc3)c2)S1 (stereo not drawn)	0.8% (inactive)
Nc1ccc(CC2SC(=O)NC2=O)cc1 (stereo not drawn)	0.36% (inactive)
Cc1ccccc1N1C(=O)C(Cc2ccc(F)cc2)S/C1=C(\C#N)C(N)=O (stereo not drawn)	0.67% (inactive)
Cc1ccc(CC2SC(=O)NC2=O)cc1Cl (stereo not drawn)	4.25% (inactive)
COc1ccc(/C=C(/NC(=O)c2ccccc2)C(=O)N2CCCC2)cc1	1.46% (inactive)
CCN(Cc1ccccc1)C(=O)c1ccc(N(C)S(=O)(=O)c2ccc(C)cc2)cc1	10.1% (inactive)
CC(=O)NC1=NN(C(C)=O)C(c2ccc(C)cc2)S1 (stereo not drawn)	0.39% (inactive)
Cc1[nH]c2ccccc2c1/C=N/NC(=O)c1cccc(F)c1	4.66% (inactive)
CCOC(=O)CNC(=O)CSc1nc(C(C)C)nc2c1cnn2-c1ccccc1	8.46% (inactive)
COc1ccc(-c2cc(=O)oc3cc(OC(C)C(=O)NCCCn4ccnc4)ccc23)cc1 (stereo not drawn)	1.83% (inactive)
CCCc1nc2c(=O)n(C)c(=O)[nH]c2n1CCC	0.72% (inactive)
CCn1c(=O)c2[nH]c(SC)nc2n(CC)c1=O	1.13% (inactive)

SMILES	inhibition
COc1ccccc1-c1ccc2c(c1)O[C@@H](CN(C)C(=O)Nc1cccc(F)c1)[C@H](C)CN([C@H](C)CO)S2(=O)=O	5.59% (inactive)
O=C(N/N=C(/CC(=O)c1cccs1)C(F)(F)F)c1ccc(O)cc1	0.06% (inactive)
O=C(N/N=C(\CC(=O)c1cccs1)C(F)(F)F)c1cccnc1	inactive
CCOCCn1c(CN2CCN(c3cccc(Cl)c3)CC2)nc2c1c(=O)n(C)c(=O)n2C	inactive
COc1ccc(N2CCN(C(=O)c3cc(=O)c4cc(Cl)ccc4o3)CC2)cc1	0.39% (inactive)
COC(=O)c1ccc(C(=O)OCc2nc3cc4ccccc4cc3[nH]2)cc1	0.06% (inactive)
Nc1ccc(C(=O)OCc2nc3ccccc3[nH]2)cc1	2.64% (inactive)
COc1ccc(CN(CC(=O)NCc2ccc(F)cc2)C(=O)c2csnn2)cc1	1.52% (inactive)
COc1ccc(NC(=O)c2nc[nH]c2C(=O)NCC(=O)OC(C)(C)C)cc1	3.26% (inactive)
Cc1cccc(C(=O)NC(=S)NCc2ccccc2)c1	2.47% (inactive)
O=C(NNC(=S)NC(=O)c1ccccc1)c1ccc(O)cc1	4.47% (inactive)
Cc1cccc(C(=O)NNC(=S)NC(=O)c2ccccc2)c1	46.7% (inactive)
Cc1ccc(C(=O)NC(=S)NNC(=O)c2ccccc2)cc1	0.96% (inactive)
O=C(NNC(=S)NC(=O)c1ccco1)c1ccc(F)cc1	0.7% (inactive)
Cc1ccc(C(=O)NNC(=O)c2ccco2)cc1	1.42% (inactive)
O=C(NNC(=S)NC(=O)c1cccs1)c1ccc(O)cc1	3.95% (inactive)
Cc1cccc(C(=O)NC(=S)NNC(=O)c2cccs2)c1	inactive
COc1ccccc1NC(=O)C1CCN(S(=O)(=O)c2cccc3nonc23)CC1	9.33% (inactive)
CCOC(=O)c1ccc(NC(=O)CSc2nnc(CNc3ccc(OC)cc3)n2C)cc1	0.98% (inactive)
O=C(c1ccc(N2CCOCC2)c([N+](=O)[O-])c1)N1CCCCC1	2.47% (inactive)
